# Experimental data as given in the supplement of paper PMC9262897, “Low-cost anti-mycobacterial drug discovery using engineered E. coli” (Nature Communications, 2022).
# Counter-ions that a name gives are not always drawn. ± gives the standard deviation of the averaged measurements.
# Assays:
# Assay in all cases: growth (OD600 after 10 h); higher = more growth (less inhibition)
# [1] = tested on: E. coli TESEC Alr+ wild-type control; settings: compound 0.1 mM; raw OD600 reference: median of DMSO wells 0.241, cell-free background 0.041
# Procedure: (§1)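 TESEC Mtb Alr E. coli, or the Alr+ wild-type control, in 384-well plates with Prestwick library compounds at 0.1 mM and 1% DMSO, across arabinose induction levels of 1E3 to 1E7 nM. Growth is read as OD600 after 10 h at 37 °C in triplicate biological replicates.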
# [2] = tested on: E. coli TESEC Mtb Alr; settings: compound 0.1 mM
# Procedure: as §1
# [3] = tested on: E. coli TESEC Mtb Asd; settings: compound 0.1 mM
# Procedure: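 TESEC E. coli strains in which the native enzyme is deleted and replaced by arabinose-inducible Mtb Asd, DapB, CysH or TrpD, each grown in its selective medium. Strains were screened against the Prestwick library at 0.1 mM and 1% DMSO in 384-well format at low and high arabinose induction. Growth is read as OD600 after 10 h in triplicate.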
# [4] = tested on: E. coli TESEC Alr+ wild-type control; settings: compound 0.1 mM; raw OD600 reference: median of DMSO wells 0.49, cell-free background 0.052
# Procedure: (§2)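 TESEC Mtb Alr E. coli (ΔaraC ΔtolC ΔentC Δalr ΔdadX, arabinose-inducible Mtb Alr) or the Alr+ wild-type control strain, grown in defined M9-fructose medium without D-alanine in 96-well plates with Prestwick library compounds at 0.1 mM and 1% DMSO. Low Alr induction is 0.1 µM arabinose and high induction is 10 mM arabinose.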
# [5] = tested on: E. coli TESEC Mtb Alr; settings: compound 0.1 mM; remark: listed apart in the source
# Procedure: as §2
# [6] = arabinose 1000 nM, raw OD600 reference: median of DMSO wells 0.294, cell-free background 0.041
# [7] = arabinose 10000 nM, raw OD600 reference: median of DMSO wells 0.264, cell-free background 0.041
# [8] = arabinose 100000 nM, raw OD600 reference: median of DMSO wells 0.201, cell-free background 0.041
# [9] = arabinose 1000000 nM, raw OD600 reference: median of DMSO wells 0.193, cell-free background 0.041
# [10] = arabinose 10000000 nM, raw OD600 reference: median of DMSO wells 0.146, cell-free background 0.041
# [11] = arabinose induction (level): High, raw OD600 reference: median of DMSO wells 0.331, cell-free background 0.041
# [12] = arabinose induction (level): Low, raw OD600 reference: median of DMSO wells 0.417, cell-free background 0.041
# [13] = arabinose 100 nM, raw OD600 reference: median of DMSO wells 0.413, cell-free background 0.052
# [14] = arabinose 10000000 nM, raw OD600 reference: median of DMSO wells […], cell-free background 0.052
Structure (SMILES),growth [1],"growth [2, 6]","growth [2, 7]","growth [2, 8]","growth [2, 9]","growth [2, 10]","growth [3, 11]","growth [3, 12]",growth [4],"growth [5, 13]","growth [5, 14]"
CC(=O)Oc1ccccc1C(=O)Oc1ccccc1C(=O)O [Acetylsalicylsalicylic acid],0.253 ± 0.0046,0.275 ± 0.0063,0.266 ± 0.016,0.203 ± 0.011,0.181 ± 0.0064,0.142 ± 0.0078,0.325 ± 0.1,0.421 ± 0.069,0.449 ± 0.04,0.4179 ± 0.0027,0.352 ± 0.023
CN1CCN(C2=Nc3cc(Cl)ccc3Nc3ccccc32)CC1 [Clozapine],0.156 ± 0.008,0.206 ± 0.0044,0.242 ± 0.0072,0.178 ± 0.011,0.1 ± 0.0026,0.154 ± 0.0034,0.143 ± 0.018,0.293 ± 0.0055,0.502 ± 0.044,0.41 ± 0.0084,0.32 ± 0.011
CCN(CCCCOC(=O)c1ccc(OC)c(OC)c1)C(C)Cc1ccc(OC)cc1 (stereo not drawn) [Mebeverine hydrochloride],0.157 ± 0.004,0.231 ± 0.0024,0.243 ± 0.0072,0.18 ± 0.0066,0.125 ± 0.0057,0.165 ± 0.0094,0.197 ± 0.026,0.396 ± 0.046,0.435 ± 0.016,0.4063 ± 0.003,0.311 ± 0.0053
CN1Cc2c(N)cccc2C(c2ccccc2)C1 (stereo not drawn) [Nomifensine maleate],0.225 ± 0.0061,0.273 ± 0.0089,0.249 ± 0.0043,0.19 ± 0.036,0.1674 ± 0.0015,0.141 ± 0.0063,0.243 ± 0.026,0.357 ± 0.038,0.498 ± 0.078,0.4122 ± 0.0024,0.348 ± 0.019
CNCCCC1c2ccccc2C=Cc2ccccc21 [Protriptyline hydrochloride],0.177 ± 0.013,0.219 ± 0.0041,0.256 ± 0.018,0.157 ± 0.0029,0.12 ± 0.0051,0.137 ± 0.0036,0.153 ± 0.0035,0.263 ± 0.058,0.558 ± 0.023,0.402 ± 0.013,0.313 ± 0.018
CC(CNC1CCCCC1)OC(=O)c1ccccc1 (stereo not drawn) [Hexylcaine hydrochloride],0.242 ± 0.016,0.303 ± 0.0092,0.273 ± 0.0072,0.191 ± 0.0085,0.173 ± 0.0098,0.1577 ± 0.0015,0.452 ± 0.026,0.489 ± 0.039,0.552 ± 0.022,0.409 ± 0.016,0.309 ± 0.0087
COc1ccc([C@@H]2Sc3ccccc3N(CCN(C)C)C(=O)[C@@H]2OC(C)=O)cc1 [Diltiazem hydrochloride],0.184 ± 0.0078,0.239 ± 0.01,0.274 ± 0.014,0.175 ± 0.0049,0.139 ± 0.0028,0.139 ± 0.0037,0.248 ± 0.063,0.434 ± 0.098,0.476 ± 0.011,0.413 ± 0.0022,0.3 ± 0.013
O=C1CN(/N=C/c2ccc([N+](=O)[O-])o2)C(=O)N1 [Nitrofurantoin],0.0453 ± 0.00076,0.181 ± 0.0058,0.0822 ± 0.0037,0.04437 ± 0.00021,0.0737 ± 0.0054,0.0451 ± 0.00093,0.196 ± 0.034,0.341 ± 0.038,0.053 ± 0.00026,0.0546 ± 0.0087,0.055 ± 0.0017
O=C(OCCOCCO)c1ccccc1Nc1cccc(C(F)(F)F)c1 [Etofenamate],0.0458 ± 0.00036,0.0491 ± 0.0032,0.0483 ± 0.00084,0.049 ± 0.0019,0.0472 ± 0.002,0.0499 ± 0.0013,0.0525 ± 0.0012,0.0509 ± 0.0012,0.0535 ± 0.0025,0.185 ± 0.19,0.0516 ± 0.0022
COc1cc([S+](C)[O-])ccc1-c1nc2cccnc2[nH]1 (stereo not drawn) [Sulmazole],0.227 ± 0.0056,0.282 ± 0.023,0.264 ± 0.0096,0.161 ± 0.027,0.2 ± 0.0059,0.1223 ± 0.00055,0.231 ± 0.039,0.387 ± 0.049,0.4254 ± 0.0034,0.392 ± 0.0053,0.342 ± 0.034
CC1c2cccc(O)c2C(O)=C2C(=O)C3(O)C(O)=C(C(N)=O)C(=O)C(N(C)C)C3C(O)C21 (stereo not drawn) [Doxycycline hydrochloride],0.0447 ± 0.00093,0.0433 ± 0.002,0.0456 ± 0.001,0.04713 ± 0.00031,0.0487 ± 0.0075,0.0461 ± 0.0007,0.0572 ± 0.0053,0.0534 ± 0.0016,0.0579 ± 0.0011,0.0647 ± 0.0031,0.0602 ± 0.0014
"C[C@H]1C[C@@H]2[C@H]([C@@H](O)C[C@@]3(C)[C@H]2CC[C@]3(O)C(=O)CO)[C@@]2(C)C=CC(=O)C=C12 [Methylprednisolone, 6-alpha]",0.202 ± 0.0042,0.254 ± 0.013,0.243 ± 0.0096,0.1512 ± 0.0011,0.116 ± 0.0032,0.134 ± 0.0027,0.259 ± 0.024,0.475 ± 0.018,0.459 ± 0.028,0.431 ± 0.0047,0.295 ± 0.021
CC(C)(C(=O)c1cccnc1)c1cccnc1 [Metyrapone],0.246 ± 0.0034,0.311 ± 0.017,0.273 ± 0.0073,0.198 ± 0.0061,0.2 ± 0.017,0.1411 ± 0.00086,0.317 ± 0.017,0.428 ± 0.0064,0.637 ± 0.095,0.409 ± 0.013,0.3383 ± 0.0029
CN(Cc1cnc2nc(N)nc(N)c2n1)c1ccc(C(=O)N[C@@H](CCC(=O)O)C(=O)O)cc1 [Methotrexate],0.225 ± 0.0067,0.285 ± 0.011,0.244 ± 0.013,0.195 ± 0.011,0.155 ± 0.0048,0.144 ± 0.002,0.24 ± 0.055,0.359 ± 0.022,0.102 ± 0.0015,0.277 ± 0.14,0.126 ± 0.0066
CC(C)(C)CC(C)(C)c1ccc(OCOCCOCCO)c(Cc2cc(C(C)(C)CC(C)(C)C)cc(Cc3cc(C(C)(C)CC(C)(C)C)ccc3OCOCCOCCO)c2OCOCCOCCO)c1 [Tyloxapol],0.341 ± 0.018,0.323 ± 0.0088,0.256 ± 0.0056,0.455 ± 0.027,0.171 ± 0.0031,0.261 ± 0.032,0.475 ± 0.018,0.509 ± 0.0063,0.4593 ± 0.0043,0.418 ± 0.016,0.4093 ± 0.0033
NC[C@@H]1O[C@@H](O[C@H]2[C@H](O)[C@@H](O[C@H]3O[C@H](CO)[C@@H](O)[C@H](N)[C@H]3O)[C@H](N)C[C@@H]2N)[C@@H](O)[C@H](O)[C@H]1O [Kanamycin A sulfate],0.247 ± 0.0031,0.302 ± 0.013,0.263 ± 0.0086,0.228 ± 0.016,0.1781 ± 0.0015,0.164 ± 0.0095,0.245 ± 0.044,0.404 ± 0.073,0.495 ± 0.032,0.403 ± 0.008,0.353 ± 0.014
CCN1CCC[C@H]1CNC(=O)c1c(OC)ccc(Br)c1OC [Remoxipride Hydrochloride],0.256 ± 0.007,0.304 ± 0.016,0.259 ± 0.004,0.192 ± 0.0085,0.184 ± 0.0027,0.136 ± 0.0041,0.288 ± 0.032,0.445 ± 0.015,0.588 ± 0.039,0.416 ± 0.017,0.338 ± 0.039
CCCCC(C)(O)C/C=C/[C@H]1[C@H](O)CC(=O)[C@@H]1CCCCCCC(=O)OC (mixture of isomers) [Misoprostol],0.323 ± 0.014,0.3803 ± 0.0025,0.278 ± 0.0043,0.474 ± 0.013,0.193 ± 0.009,0.22 ± 0.013,0.35 ± 0.071,0.44 ± 0.022,0.518 ± 0.094,0.432 ± 0.0064,0.378 ± 0.013
